This passage reports binding signal results from article PMC7862700, “An all-to-all approach to the identification of sequence-specific readers for epigenetic DNA modifications on cytosine”.

Experiment in all cases: DAPPL (digital affinity profiling via proximity ligation, sequencing); 10 mM Tris-HCl pH 7.5, 50 mM NaCl, 1 mM DTT, 4% glycerol, room temperature, 30 min; GST-TFs on glutathione beads, 16-mer random dsDNA library, 0.1% formaldehyde crosslink after washing; high values mean tight binding
The target in assay [1] is T1, FLI1 (Homo sapiens, UniProt Q01543 1-452).
T1 sequence: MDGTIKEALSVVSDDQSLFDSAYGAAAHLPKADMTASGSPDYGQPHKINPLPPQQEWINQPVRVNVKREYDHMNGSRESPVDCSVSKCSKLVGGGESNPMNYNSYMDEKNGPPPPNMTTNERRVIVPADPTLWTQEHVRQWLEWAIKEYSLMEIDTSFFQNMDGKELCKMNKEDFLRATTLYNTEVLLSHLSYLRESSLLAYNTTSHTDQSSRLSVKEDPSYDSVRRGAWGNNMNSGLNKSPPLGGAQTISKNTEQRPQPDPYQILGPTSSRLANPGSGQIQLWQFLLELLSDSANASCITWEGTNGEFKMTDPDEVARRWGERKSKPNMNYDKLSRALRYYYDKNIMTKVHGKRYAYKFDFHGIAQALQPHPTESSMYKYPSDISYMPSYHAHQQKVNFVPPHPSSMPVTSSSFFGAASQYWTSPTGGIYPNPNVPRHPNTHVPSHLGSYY
To be noted: protein: recombinant; tags: N-terminal GST; dsDNA, one strand shown. The gist of the method:
(§1)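 Each value of binding signal is a hexamer's read frequency for a factor divided by the same hexamer's frequency in the tag-only sample. Barcoded, bead-captured GST fusions of human transcription factors made in yeast were pooled with that sample and incubated with 200 nmole of a random double-stranded 16-mer DNA library in Tris/NaCl/DTT/glycerol buffer at room temperature for 30 min. Washing, 0.1% formaldehyde crosslinking, proximity ligation, PCR and Illumina NextSeq500 sequencing followed.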

The target of assay [2] is T2, ELK1 (Homo sapiens, UniProt P19419 1-428).
T2 sequence: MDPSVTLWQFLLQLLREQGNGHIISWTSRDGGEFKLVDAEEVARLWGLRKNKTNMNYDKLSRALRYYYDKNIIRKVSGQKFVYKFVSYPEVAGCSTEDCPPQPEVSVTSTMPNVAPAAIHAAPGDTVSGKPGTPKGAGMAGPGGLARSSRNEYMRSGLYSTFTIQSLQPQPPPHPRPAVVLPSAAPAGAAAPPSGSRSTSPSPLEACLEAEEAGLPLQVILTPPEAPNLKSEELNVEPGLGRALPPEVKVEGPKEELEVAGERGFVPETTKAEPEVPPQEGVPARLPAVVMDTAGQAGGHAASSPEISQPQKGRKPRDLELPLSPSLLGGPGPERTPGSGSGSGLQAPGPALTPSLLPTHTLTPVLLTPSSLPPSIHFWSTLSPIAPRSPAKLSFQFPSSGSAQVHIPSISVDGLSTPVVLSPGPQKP
The settings on record: protein: recombinant; tags: N-terminal GST; dsDNA, one strand shown. The method, boiled down: as §1

In assay [3] the target is T3, GABPA (Homo sapiens, UniProt Q06546 1-454).
T3 sequence: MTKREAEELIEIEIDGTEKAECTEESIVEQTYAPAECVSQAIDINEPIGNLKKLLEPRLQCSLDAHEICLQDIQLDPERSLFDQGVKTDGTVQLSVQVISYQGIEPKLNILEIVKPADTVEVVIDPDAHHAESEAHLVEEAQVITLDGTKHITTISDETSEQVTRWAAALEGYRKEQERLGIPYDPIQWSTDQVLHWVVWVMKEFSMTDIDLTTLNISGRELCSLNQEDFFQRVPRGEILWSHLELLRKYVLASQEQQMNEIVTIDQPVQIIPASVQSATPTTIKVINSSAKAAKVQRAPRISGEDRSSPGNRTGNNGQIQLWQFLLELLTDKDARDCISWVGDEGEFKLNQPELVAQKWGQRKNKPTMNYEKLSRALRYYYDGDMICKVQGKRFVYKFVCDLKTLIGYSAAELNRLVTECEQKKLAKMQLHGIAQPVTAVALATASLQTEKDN
To be noted: protein: recombinant; tags: N-terminal GST; dsDNA, one strand shown. The method, boiled down:
as §1

The target in assay [4] is T4, ERG (Homo sapiens, UniProt P11308 1-479).
T4 sequence: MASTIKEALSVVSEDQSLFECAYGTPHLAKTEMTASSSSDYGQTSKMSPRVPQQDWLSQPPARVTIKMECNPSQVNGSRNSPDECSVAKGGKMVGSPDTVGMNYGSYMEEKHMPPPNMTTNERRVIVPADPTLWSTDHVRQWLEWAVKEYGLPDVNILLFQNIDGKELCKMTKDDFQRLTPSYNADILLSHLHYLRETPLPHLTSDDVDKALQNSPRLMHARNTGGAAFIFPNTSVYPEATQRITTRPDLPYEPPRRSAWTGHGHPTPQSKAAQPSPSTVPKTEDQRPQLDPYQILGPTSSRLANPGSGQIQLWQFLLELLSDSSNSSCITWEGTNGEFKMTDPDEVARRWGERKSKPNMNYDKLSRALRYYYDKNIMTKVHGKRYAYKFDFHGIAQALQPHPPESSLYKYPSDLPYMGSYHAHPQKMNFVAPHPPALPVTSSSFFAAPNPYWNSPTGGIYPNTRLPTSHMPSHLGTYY
To be noted: protein: recombinant; tags: N-terminal GST; dsDNA, one strand shown. The method, boiled down: as §1

Assay [5] deals with ELF1 (Homo sapiens, UniProt P32519 1-619). The settings on record: protein: recombinant; tags: N-terminal GST; dsDNA, one strand shown. The method, boiled down: as §1
The target of assay [6] is T5, EHF (Homo sapiens, UniProt Q9NZC4 1-300).
T5 sequence: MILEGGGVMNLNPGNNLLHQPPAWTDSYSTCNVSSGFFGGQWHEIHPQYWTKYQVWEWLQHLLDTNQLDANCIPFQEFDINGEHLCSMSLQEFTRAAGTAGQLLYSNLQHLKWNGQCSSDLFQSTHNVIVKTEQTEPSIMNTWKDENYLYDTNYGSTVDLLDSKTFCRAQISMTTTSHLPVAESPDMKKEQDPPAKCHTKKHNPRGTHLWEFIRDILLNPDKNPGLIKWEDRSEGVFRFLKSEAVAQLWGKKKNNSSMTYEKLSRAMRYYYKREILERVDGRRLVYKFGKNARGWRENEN
The settings on record: protein: recombinant; tags: N-terminal GST; dsDNA, one strand shown. The method, boiled down: as §1

For assay [7], the target named is SPI1 (Homo sapiens, UniProt P17947 1-270). The settings on record: protein: recombinant; tags: N-terminal GST; dsDNA, one strand shown. The gist of the method: as §1
For assay [8], the target named is SPIB (Homo sapiens, UniProt Q01892 1-262). The settings on record: protein: recombinant; tags: N-terminal GST; dsDNA, one strand shown. The gist of the method:
as §1

Assay [9] has as its target T6, ELK3 (Homo sapiens, UniProt P41970 1-407).
T6 sequence: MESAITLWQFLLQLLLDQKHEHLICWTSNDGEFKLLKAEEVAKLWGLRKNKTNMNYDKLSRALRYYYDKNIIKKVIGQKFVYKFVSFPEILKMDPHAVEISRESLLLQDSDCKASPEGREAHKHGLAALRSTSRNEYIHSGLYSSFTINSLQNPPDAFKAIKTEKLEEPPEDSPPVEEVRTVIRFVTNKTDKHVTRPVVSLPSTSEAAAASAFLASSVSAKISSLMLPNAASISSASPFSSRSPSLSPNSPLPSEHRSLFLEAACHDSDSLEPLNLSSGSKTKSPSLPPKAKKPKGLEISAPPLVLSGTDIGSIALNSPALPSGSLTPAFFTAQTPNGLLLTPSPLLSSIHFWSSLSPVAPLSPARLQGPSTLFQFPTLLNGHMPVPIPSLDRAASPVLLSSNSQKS
The settings on record: protein: recombinant; tags: N-terminal GST; dsDNA, one strand shown. The gist of the method: as §1

Assay [10] has as its target T7, FEV (Homo sapiens, UniProt Q99581 1-238).
T7 sequence: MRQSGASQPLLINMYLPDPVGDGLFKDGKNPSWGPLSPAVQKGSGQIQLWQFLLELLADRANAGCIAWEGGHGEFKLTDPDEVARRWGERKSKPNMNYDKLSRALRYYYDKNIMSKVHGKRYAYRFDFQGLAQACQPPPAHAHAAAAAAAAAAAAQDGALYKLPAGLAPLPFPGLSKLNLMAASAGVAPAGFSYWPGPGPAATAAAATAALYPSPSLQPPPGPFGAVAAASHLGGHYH
To be noted: protein: recombinant; tags: N-terminal GST; dsDNA, one strand shown. The gist of the method: as §1

Assay [11] deals with ETV5 (Homo sapiens, UniProt P41161 1-510). To be noted: protein: recombinant; tags: N-terminal GST; dsDNA, one strand shown. The method, boiled down: as §1
For assay [12], the target named is HSF1 (Homo sapiens, UniProt Q00613 1-529). To be noted: protein: recombinant; tags: N-terminal GST; chain copies: 3; dsDNA, one strand shown. The method, boiled down: as §1
The target in assay [13] is T8, SPIC (Homo sapiens, UniProt Q8N5J4 1-248).
T8 sequence: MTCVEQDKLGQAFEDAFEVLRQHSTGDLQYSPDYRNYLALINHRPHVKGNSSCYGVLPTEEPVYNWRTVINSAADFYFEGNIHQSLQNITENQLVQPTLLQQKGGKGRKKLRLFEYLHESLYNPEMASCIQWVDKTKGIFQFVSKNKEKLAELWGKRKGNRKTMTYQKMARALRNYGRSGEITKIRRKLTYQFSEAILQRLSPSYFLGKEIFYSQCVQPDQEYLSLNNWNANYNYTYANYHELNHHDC
The settings on record: protein: recombinant; tags: N-terminal GST; dsDNA, one strand shown. The gist of the method:
as §1

Assay [14] deals with ELF4 (Homo sapiens, UniProt Q99607 1-663). The settings on record: protein: recombinant; tags: N-terminal GST; dsDNA, one strand shown. The method, boiled down: as §1
The target in assay [15] is T9, ELK4 (Homo sapiens, UniProt P28324-2 1-405).
T9 sequence: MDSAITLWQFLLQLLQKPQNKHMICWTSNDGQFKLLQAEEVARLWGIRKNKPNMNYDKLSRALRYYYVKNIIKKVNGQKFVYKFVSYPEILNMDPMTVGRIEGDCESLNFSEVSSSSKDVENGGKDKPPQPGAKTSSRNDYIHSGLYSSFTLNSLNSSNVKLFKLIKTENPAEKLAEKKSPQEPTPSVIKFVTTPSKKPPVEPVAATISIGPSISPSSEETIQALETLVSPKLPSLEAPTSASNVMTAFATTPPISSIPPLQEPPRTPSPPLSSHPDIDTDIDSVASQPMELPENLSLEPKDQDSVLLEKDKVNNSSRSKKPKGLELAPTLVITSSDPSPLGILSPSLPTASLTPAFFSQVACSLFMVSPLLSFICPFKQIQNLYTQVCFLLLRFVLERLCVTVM
The settings on record: protein: recombinant; tags: N-terminal GST; dsDNA, one strand shown. The gist of the method:
as §1

Assay [16] has as its target T10, ETV2 (Homo sapiens, UniProt O00321 1-342).
T10 sequence: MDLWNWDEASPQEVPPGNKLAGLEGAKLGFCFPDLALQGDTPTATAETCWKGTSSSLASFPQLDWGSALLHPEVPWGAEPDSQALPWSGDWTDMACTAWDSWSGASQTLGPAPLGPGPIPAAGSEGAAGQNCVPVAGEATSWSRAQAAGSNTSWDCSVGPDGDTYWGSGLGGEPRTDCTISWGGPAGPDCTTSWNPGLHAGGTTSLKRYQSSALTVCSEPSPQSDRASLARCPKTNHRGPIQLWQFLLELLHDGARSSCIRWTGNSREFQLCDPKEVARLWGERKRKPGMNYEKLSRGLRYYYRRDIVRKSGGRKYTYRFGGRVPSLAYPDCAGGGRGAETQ
To be noted: protein: recombinant; tags: N-terminal GST; dsDNA, one strand shown. The method, boiled down: as §1

Assay [17] concerns the target T11, ELF3 (Homo sapiens, UniProt P78545 1-371).
T11 sequence: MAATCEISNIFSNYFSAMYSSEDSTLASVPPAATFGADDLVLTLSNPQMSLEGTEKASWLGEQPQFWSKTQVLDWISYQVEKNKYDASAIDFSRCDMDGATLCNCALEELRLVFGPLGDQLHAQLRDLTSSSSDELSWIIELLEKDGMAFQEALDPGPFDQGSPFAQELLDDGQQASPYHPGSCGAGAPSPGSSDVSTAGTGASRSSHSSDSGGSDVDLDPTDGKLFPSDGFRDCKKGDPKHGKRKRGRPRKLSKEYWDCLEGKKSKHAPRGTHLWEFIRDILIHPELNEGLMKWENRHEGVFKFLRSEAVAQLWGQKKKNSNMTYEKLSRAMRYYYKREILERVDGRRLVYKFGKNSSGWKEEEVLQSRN
The settings on record: protein: recombinant; tags: N-terminal GST; dsDNA, one strand shown. The gist of the method:
as §1

The target in assay [18] is CRX (Homo sapiens, UniProt O43186 1-299). To be noted: protein: recombinant; tags: N-terminal GST; dsDNA, one strand shown. The gist of the method: as §1
Assay [19] addresses ETV1 (Homo sapiens, UniProt P50549 1-477). The settings on record: protein: recombinant; tags: N-terminal GST; dsDNA, one strand shown. The method, boiled down: as §1

ELF4, sequence (Q99607 whole entry): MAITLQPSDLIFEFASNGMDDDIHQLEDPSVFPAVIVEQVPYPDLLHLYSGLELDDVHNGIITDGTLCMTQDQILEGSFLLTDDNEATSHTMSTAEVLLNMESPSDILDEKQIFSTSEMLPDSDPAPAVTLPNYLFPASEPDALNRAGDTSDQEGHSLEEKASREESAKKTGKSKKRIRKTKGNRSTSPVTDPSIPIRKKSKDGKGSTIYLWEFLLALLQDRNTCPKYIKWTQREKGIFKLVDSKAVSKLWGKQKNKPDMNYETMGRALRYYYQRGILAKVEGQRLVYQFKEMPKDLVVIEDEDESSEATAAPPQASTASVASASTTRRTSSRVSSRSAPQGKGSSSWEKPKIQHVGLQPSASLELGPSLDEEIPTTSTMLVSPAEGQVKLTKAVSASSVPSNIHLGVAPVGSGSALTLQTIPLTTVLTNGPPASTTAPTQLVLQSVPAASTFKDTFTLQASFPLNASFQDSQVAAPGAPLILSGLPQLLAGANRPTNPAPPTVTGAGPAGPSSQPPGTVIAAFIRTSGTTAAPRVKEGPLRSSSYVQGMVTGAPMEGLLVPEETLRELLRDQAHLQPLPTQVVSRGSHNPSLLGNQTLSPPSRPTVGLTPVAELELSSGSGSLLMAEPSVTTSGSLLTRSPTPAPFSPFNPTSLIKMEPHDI
SPIB, sequence (Q01892 whole entry): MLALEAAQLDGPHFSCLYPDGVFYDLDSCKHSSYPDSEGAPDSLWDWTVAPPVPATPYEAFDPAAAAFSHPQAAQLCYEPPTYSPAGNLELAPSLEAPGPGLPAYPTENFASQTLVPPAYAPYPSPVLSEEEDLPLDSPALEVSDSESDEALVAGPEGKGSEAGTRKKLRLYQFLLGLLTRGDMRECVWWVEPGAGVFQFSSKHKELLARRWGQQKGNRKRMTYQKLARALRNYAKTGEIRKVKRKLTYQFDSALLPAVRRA
ETV1, sequence (P50549 whole entry): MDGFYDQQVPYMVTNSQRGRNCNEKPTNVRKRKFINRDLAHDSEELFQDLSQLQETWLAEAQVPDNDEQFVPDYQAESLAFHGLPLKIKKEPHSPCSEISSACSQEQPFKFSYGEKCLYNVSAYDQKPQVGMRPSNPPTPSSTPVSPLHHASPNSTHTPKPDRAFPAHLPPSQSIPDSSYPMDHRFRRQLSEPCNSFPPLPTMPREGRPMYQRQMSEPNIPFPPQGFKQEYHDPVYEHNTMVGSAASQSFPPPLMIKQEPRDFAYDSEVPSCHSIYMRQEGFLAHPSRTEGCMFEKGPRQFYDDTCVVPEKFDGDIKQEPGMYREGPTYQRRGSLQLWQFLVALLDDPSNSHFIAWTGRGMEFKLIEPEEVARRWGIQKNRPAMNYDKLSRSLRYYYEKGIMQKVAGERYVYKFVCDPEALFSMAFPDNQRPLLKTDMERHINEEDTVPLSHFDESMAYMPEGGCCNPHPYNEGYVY
ELF1, sequence (P32519 whole entry): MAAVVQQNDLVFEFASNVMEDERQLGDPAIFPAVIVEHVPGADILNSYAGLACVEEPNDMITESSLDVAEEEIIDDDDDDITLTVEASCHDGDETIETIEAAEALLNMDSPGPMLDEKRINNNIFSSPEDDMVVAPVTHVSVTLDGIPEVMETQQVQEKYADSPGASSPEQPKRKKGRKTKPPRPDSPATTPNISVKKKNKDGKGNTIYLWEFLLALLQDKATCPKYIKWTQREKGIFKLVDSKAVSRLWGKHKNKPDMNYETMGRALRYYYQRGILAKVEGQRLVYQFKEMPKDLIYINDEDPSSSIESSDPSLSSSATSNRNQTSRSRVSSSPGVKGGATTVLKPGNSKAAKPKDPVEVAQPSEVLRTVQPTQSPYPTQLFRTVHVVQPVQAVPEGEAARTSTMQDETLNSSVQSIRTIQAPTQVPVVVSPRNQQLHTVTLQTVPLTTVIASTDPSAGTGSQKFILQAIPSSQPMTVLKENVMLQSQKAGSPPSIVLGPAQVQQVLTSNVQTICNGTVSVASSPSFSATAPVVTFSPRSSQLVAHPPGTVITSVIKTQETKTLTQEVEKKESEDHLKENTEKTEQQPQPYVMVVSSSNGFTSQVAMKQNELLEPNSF
CRX, sequence (O43186 whole entry): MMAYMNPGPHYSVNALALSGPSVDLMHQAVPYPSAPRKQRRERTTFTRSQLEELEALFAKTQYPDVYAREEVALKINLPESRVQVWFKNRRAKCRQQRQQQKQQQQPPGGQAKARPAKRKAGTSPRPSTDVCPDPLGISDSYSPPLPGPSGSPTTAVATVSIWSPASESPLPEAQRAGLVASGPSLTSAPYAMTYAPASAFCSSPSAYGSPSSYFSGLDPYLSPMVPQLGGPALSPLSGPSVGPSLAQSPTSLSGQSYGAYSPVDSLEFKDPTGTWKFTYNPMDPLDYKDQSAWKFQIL
HSF1, sequence (Q00613 whole entry): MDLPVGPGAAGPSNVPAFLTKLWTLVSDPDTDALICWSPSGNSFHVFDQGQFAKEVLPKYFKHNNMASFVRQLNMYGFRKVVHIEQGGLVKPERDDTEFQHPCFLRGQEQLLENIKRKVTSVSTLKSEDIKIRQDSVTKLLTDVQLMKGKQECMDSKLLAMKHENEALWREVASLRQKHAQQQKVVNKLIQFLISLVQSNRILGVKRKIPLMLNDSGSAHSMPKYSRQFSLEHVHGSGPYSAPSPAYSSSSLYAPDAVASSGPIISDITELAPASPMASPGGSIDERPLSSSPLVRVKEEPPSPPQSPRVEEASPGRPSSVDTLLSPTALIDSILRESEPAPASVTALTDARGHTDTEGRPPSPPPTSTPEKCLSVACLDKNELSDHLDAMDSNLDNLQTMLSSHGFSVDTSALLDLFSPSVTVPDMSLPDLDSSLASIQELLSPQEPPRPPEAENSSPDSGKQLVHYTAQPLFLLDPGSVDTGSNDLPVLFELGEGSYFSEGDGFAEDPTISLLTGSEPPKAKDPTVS
ETV5, sequence (P41161 whole entry): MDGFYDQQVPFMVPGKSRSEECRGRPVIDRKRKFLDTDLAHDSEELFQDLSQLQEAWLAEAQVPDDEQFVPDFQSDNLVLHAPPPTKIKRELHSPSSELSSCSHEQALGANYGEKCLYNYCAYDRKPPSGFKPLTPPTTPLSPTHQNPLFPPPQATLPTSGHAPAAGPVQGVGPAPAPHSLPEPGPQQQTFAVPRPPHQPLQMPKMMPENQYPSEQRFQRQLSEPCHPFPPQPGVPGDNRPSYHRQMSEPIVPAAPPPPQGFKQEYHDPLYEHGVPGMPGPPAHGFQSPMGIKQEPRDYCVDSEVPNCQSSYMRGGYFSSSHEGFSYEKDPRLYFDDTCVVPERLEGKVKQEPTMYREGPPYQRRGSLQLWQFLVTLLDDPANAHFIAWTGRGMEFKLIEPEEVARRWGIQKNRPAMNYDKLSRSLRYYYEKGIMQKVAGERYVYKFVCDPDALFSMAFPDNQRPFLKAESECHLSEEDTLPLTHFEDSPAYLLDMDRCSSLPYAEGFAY

Turning to ACTCAT, the binding signal in [1] was 1.47 fold enrichment (6-mer frequency, TF over GST control); in assay [2], 1.34 fold enrichment (6-mer frequency, TF over GST control); in [3], 1.36 fold enrichment (6-mer frequency, TF over GST control); in assay [4], 1.16 fold enrichment (6-mer frequency, TF over GST control); in [5], 1.33 fold enrichment (6-mer frequency, TF over GST control); in [6], 1.25 fold enrichment (6-mer frequency, TF over GST control). Besides, the binding signal in [7] was 1.23 fold enrichment (6-mer frequency, TF over GST control); in assay [8], 1.35 fold enrichment (6-mer frequency, TF over GST control); in [9] it was 1.34 fold enrichment (6-mer frequency, TF over GST control); in assay [10], 1.32 fold enrichment (6-mer frequency, TF over GST control); in assay [11], 1.32 fold enrichment (6-mer frequency, TF over GST control); in assay [12], 1.13 fold enrichment (6-mer frequency, TF over GST control). In addition, the binding signal in assay [13] was 1.26 fold enrichment (6-mer frequency, TF over GST control); in assay [14], 1.35 fold enrichment (6-mer frequency, TF over GST control); in assay [15], 1.32 fold enrichment (6-mer frequency, TF over GST control); in [16], 1.42 fold enrichment (6-mer frequency, TF over GST control); in [17] it was 1.13 fold enrichment (6-mer frequency, TF over GST control); in assay [18], 1.19 fold enrichment (6-mer frequency, TF over GST control). The binding signal in assay [19] is 1.35 fold enrichment (6-mer frequency, TF over GST control).
